Assay results: PubChem BioAssay (NCATS)
Results filed as inconclusive are left out. A call without a number means that no potency is given here. The source made the active and inactive calls. Calls come from the whole dose curve; as a rule, active = well fitted curve in the direction sought with a large enough effect; inconclusive = small, poorly fitted or top-dose-only effect, or another doubt; inactive = no such curve, though single readings can be large; an effect the other way counts as inactive or inconclusive.

Target: Guanine nucleotide-binding protein G(i) subunit alpha-1 (Homo sapiens) (UniProt P63096)
Sequence (P63096 whole entry, looked up): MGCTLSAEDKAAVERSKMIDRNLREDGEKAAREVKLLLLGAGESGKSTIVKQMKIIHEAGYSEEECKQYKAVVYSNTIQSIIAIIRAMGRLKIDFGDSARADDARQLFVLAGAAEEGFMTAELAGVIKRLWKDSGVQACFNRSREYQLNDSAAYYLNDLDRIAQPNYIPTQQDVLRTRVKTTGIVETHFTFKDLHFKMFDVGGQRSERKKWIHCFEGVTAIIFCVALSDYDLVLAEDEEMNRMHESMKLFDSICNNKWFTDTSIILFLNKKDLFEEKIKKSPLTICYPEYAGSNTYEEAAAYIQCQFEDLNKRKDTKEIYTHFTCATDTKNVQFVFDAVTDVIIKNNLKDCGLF
Test: qHTS Assay for Inhibitors of RGS12 GoLoco Motif Activity (Green Fluorophore) (AID 879);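 note: negative values mean loss of peptide binding seen as reduced polarization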
Settings: Galphai1/FITC-RGS12 GoLoco peptide, fluorescence polarization; series mostly up to 57.1 µM
Summary of the method: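 A drop in FITC polarization marked displacement of the FITC-tagged RGS12 GoLoco peptide (10 nM) from Gαi1 (50 nM). Compounds were incubated 10 min at room temperature in Tris pH 7.5 buffer containing 150 mM NaCl, 0.1 mM GDP and 0.05% NP40; unlabeled peptide titration served as control.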

Question: With `CNCCCN1c2ccccc2CCc2ccccc21` as the molecule, how does the Potency read?
Answer: inactive

Question: Which Potency does the source give for `C(=C\c1ccccc1)/CN1CCN(C(c2ccccc2)c2ccccc2)CC1` here?
Answer: inactive

Question: Which Potency does the source give for `CSc1ccc(C(=O)c2[nH]c(=O)[nH]c2C)cc1` here?
Answer: inactive

Question: With `CCc1c(C)[nH]c2c1C(=O)C(CN1CCOCC1)CC2` (stereo not drawn) as the molecule, how does the Potency read?
Answer: inactive

Question: With `C[C@]12CCC(=O)C=C1CC[C@@H]1[C@@H]2CC[C@@]2(C)[C@H]1CC[C@]2(O)C(=O)CO` as the molecule, how does the Potency read?
Answer: inactive

Question: For `O=C1CC2(CCCC2)CC(=O)N1CCCCN1CCN(c2ncccn2)CC1`, which Potency is on record?
Answer: inactive

Question: For `CCNC(=O)N1CCN(CCCC(c2ccc(F)cc2)c2ccc(F)cc2)CC1`, which Potency is on record?
Answer: inactive

Question: With `C[N+](C)(C)CCCCCCCCCC[N+](C)(C)C` as the molecule, how does the Potency read?
Answer: inactive

Question: Which Potency does the source give for `O=C(O)CP(=O)(O)O` here?
Answer: inactive

Question: With `NCCCNCCSP(=O)(O)O` as the molecule, how does the Potency read?
Answer: inactive

Question: With `COCC(=O)O[C@]1(CCN(C)CCCc2nc3ccccc3[nH]2)CCc2cc(F)ccc2[C@@H]1C(C)C` as the molecule, how does the Potency read?
Answer: inactive

Question: For `COc1cc(C(=O)OCCCN2CCCN(CCCOC(=O)c3cc(OC)c(OC)c(OC)c3)CC2)cc(OC)c1OC`, which Potency is on record?
Answer: inactive

Question: For `O=C(O)CN(CCN(CC(=O)O)CC(=O)O)CCN(CC(=O)O)CC(=O)O`, which Potency is on record?
Answer: inactive

Question: With `C[N+](C)(C)CCOC(=O)CCC(=O)OCC[N+](C)(C)C` as the molecule, how does the Potency read?
Answer: inactive

Target: Cytochrome P450 3A4 (Homo sapiens) (UniProt P08684)
Sequence (P08684 whole entry, looked up): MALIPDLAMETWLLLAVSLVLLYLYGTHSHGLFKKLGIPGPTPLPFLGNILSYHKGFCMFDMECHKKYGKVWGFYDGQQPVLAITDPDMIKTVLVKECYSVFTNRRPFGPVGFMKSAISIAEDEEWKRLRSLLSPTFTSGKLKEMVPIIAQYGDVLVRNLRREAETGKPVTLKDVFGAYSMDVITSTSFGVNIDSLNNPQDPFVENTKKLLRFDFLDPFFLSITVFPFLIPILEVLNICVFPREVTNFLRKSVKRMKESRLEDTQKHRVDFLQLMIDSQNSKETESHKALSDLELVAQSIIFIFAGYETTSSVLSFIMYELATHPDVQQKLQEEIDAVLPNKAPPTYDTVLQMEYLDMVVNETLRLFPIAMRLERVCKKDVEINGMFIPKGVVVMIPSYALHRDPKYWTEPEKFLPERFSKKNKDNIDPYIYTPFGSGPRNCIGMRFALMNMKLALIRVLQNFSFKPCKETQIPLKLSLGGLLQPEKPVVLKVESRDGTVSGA
Test: qHTS Assay for Inhibitors and Substrates of Cytochrome P450 3A4 (AID 884); note: nearly all actives have a fitted effect of over 50% in size
Settings: recombinant CYP3A4, Luciferin-PPXE luminescence; series mostly up to 57.1 µM
Summary of the method: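 Luminescent readout of luciferin produced by CYP3A4 (20 nM) dealkylation of Luciferin-PPXE, 25 uM (its KM). NADPH-driven reaction ran 60 min at RT after 10 min compound preincubation; data scaled to 57 uM ketoconazole as 100% inhibition.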

Question: With `CC(C)NCC(O)c1cc(O)cc(O)c1` (stereo not drawn) as the molecule, how does the outcome read?
Answer: inactive

Question: Which outcome does the source give for `Fc1ccc(C(c2ccc(F)cc2)N2CCN(C/C=C/c3ccccc3)CC2)cc1` here?
Answer: inactive

Question: With `CC(=O)OC(C)C[N+](C)(C)C` (stereo not drawn) as the molecule, how does the outcome read?
Answer: inactive

Question: With `CCCNC(C)C(=O)Nc1ccccc1C` (stereo not drawn) as the molecule, how does the outcome read?
Answer: inactive

Question: With `CCCCCN(CCCCC)C(=O)C(CCC(=O)O)NC(=O)c1ccc(Cl)c(Cl)c1` (stereo not drawn) as the molecule, how does the outcome read?
Answer: inactive

Question: For `CC(C)(Oc1ccc(CCNC(=O)c2ccc(Cl)cc2)cc1)C(=O)O`, which outcome is on record?
Answer: inactive

Question: For `C=CCc1ccccc1OCC(O)CNC(C)C` (stereo not drawn), which outcome is on record?
Answer: inactive

Question: For `CN(C)CCN(Cc1cccs1)c1ccccn1`, which outcome is on record?
Answer: inactive

Question: For `Nc1c2c(nc3ccccc13)CCCC2O` (stereo not drawn), which outcome is on record?
Answer: inactive

Question: Which outcome does the source give for `CCCN(CCC)C(=O)C(CCC(=O)O)NC(=O)c1ccccc1` (stereo not drawn) here?
Answer: inactive

Tested on: not listed separately
Test: Confirmation and Secondary Assay for Modulators of Hemoglobin Beta Chain Splicing at IVS2 654 locus (AID 910);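 note: HeLa cells stably carrying EGFP split by mutant beta-globin IVS2-654 intron; per-well total GFP intensity by laser scanning cytometry after 2-day treatment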
Settings: HeLa EGFP-654 splicing reporter, GFP fluorescence, 48 h; series mostly up to 46.1 µM
Summary of the method: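 Readout: per-well total peak green fluorescence (488 nm ex, 500–520 nm em) from objects 5–250 µm, reflecting correct splicing of an EGFP-654 reporter. Compounds were applied for 2 days at 37 °C to overnight-plated HeLa EGFP-654 cells; controls were DMSO and 500 nM IVS2-654 PNA.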

Question: With `CNCCCN1c2ccccc2CCc2ccccc21` as the molecule, how does the outcome read?
Answer: inactive

Question: Which outcome does the source give for `COC(=O)C1=C(C)NC(C)=C(C(=O)OCCN(C)Cc2ccccc2)C1c1cccc([N+](=O)[O-])c1` (stereo not drawn) here?
Answer: inactive

Question: Which outcome does the source give for `CC(C)(C)NCC(O)c1cc(O)cc(O)c1` (stereo not drawn) here?
Answer: inactive

Question: For `CC(C)NCC(O)c1cc(O)cc(O)c1` (stereo not drawn), which outcome is on record?
Answer: inactive

Question: For `Fc1ccc(C(c2ccc(F)cc2)N2CCN(C/C=C/c3ccccc3)CC2)cc1`, which outcome is on record?
Answer: inactive

Question: For `COCCc1ccc(OCC(O)CNC(C)C)cc1` (stereo not drawn), which outcome is on record?
Answer: inactive

Question: With `CC(=O)OC(C)C[N+](C)(C)C` (stereo not drawn) as the molecule, how does the outcome read?
Answer: inactive

Question: For `CCCNC(C)C(=O)Nc1ccccc1C` (stereo not drawn), which outcome is on record?
Answer: inactive

Question: Which outcome does the source give for `Cc1ccc(/C(=C\CN2CCCC2)c2ccccn2)cc1` here?
Answer: inactive

Question: Which outcome does the source give for `c1ccc2c(c1)CCCC2C1=NCCN1` (stereo not drawn) here?
Answer: inactive

Question: With `CCCCCN(CCCCC)C(=O)C(CCC(=O)O)NC(=O)c1ccc(Cl)c(Cl)c1` (stereo not drawn) as the molecule, how does the outcome read?
Answer: inactive

Question: Which outcome does the source give for `CC(C)(Oc1ccc(CCNC(=O)c2ccc(Cl)cc2)cc1)C(=O)O` here?
Answer: inactive

Question: With `C=CCc1ccccc1OCC(O)CNC(C)C` (stereo not drawn) as the molecule, how does the outcome read?
Answer: inactive

Question: With `CC(C)COCC(CN(Cc1ccccc1)c1ccccc1)N1CCCC1` (stereo not drawn) as the molecule, how does the outcome read?
Answer: inactive

Question: For `CN(C)CCN(Cc1cccs1)c1ccccn1`, which outcome is on record?
Answer: inactive

Question: With `OC(CCN1CCCCC1)(c1ccccc1)C1CCCCC1` (stereo not drawn) as the molecule, how does the outcome read?
Answer: inactive

Question: Which outcome does the source give for `Nc1c2c(nc3ccccc13)CCCC2O` (stereo not drawn) here?
Answer: inactive

Question: For `CC(N=C(NC#N)Nc1ccncc1)C(C)(C)C` (stereo not drawn), which outcome is on record?
Answer: inactive

Question: With `CCCN(CCC)C(=O)C(CCC(=O)O)NC(=O)c1ccccc1` (stereo not drawn) as the molecule, how does the outcome read?
Answer: inactive
